High-throughput results as filed in PubChem BioAssay.
MPTP block = blocks calcium-induced mitochondrial swelling; AID 602449; inhibition, % at 10 µM; isolated mouse mitochondria, Ca2+ swelling absorbance, 30 min; 360,000 tested, 1.4% active;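 active = inhibition of 50% or more, scaled per plate between neutral and stimulator controls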;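 note: 0% = DMSO wells given calcium and 100% = 1 mM EGTA wells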
dFosB act-1 = mouse delta FosB homodimer activation; P13346; AID 493131; purified delta FosB, TAMRA-CDK5 oligo fluorescence polarization; percent of positive-control signal above neutral wells; 340,000 tested, 0.99% active; activation, % at 25 µM;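 active = mean activation above about 17%, with every replicate also reaching it, limit read from the data, passing the limit was not always enough; inconclusive = only one of the two conditions met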
Target sequence (P13346 whole entry, looked up): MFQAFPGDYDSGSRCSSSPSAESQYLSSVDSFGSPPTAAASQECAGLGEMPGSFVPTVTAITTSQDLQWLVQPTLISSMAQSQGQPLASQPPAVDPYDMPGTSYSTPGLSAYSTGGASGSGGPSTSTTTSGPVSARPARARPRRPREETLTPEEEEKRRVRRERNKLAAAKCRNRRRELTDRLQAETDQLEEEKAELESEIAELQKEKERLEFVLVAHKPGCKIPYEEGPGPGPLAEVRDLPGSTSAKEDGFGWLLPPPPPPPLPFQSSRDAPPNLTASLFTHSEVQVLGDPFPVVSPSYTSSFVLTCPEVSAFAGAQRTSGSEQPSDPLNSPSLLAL
HSP90 refold inh = blocks HSP90-mediated luciferase refolding in reticulocyte lysate; Rabbit reticulocyte lysate, luciferase refolding luminescence, 3 h; inhibition, % at 5.6 µM; 290,000 tested, 0.91% active; AID 1789;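 active = inhibition above the screen-wide mean plus 3 SD, computed separately per campaign, cut at about 16% in these data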;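 note: 0% = DMSO wells and 100% = 60 µM geldanamycin wells; inhibitors lower the luminescence because luciferase stays unfolded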
Platelet DG rel = platelet dense granule release activity. human platelet-rich plasma, SFLLRN dense granule ATP release, luminescence. inhibition, %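 (compounds screened at 7.5 µM in platelet-rich plasma)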. 300,000 tested, 0.22% active;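 active = mean replicate score, as percent of positive control, at or above 50; inconclusive = mean below 50 but at least one replicate at or above 50; inactive = mean and every replicate below 50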
HSF1 inh = HSF1 inhibition; activity change, negative = inhibition, % at 7.5 µM (by protocol); NIH3T3-HGL HSE-luciferase, MG132-induced, luminescence 8 h; hits give low values; AID 2098; 300,000 tested, 0.77% active;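 active = more than half of replicate wells show activity change below -50%, luminescence cut by over half; inconclusive = some wells, but at most half, below -50%; inactive = no replicate well below -50%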;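 note: luciferase reports HSF-1 transcriptional activity via heat shock element; 0% = median of DMSO wells and -100% = zero luminescence signal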
HSF1 activator = increases HSF-1 driven luciferase reporter signal; AID 504408; activation, % at 9 µM; NIH3T3-HGL HSF-1 luciferase reporter, MG132, 8 h; 100% = twice DMSO control signal; 300,000 tested, 1.7% active;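 active = mean replicate activation of at least 50% with a set share of replicates each reaching 50%; inconclusive = only one of those two conditions met; inactive = mean below 50% and too few replicates reaching it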;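 note: 0% = median of the neutral control wells and 100% = twice that signal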
HSP90 confirm = confirmation of HSP90 inhibitors; inhibition, % at 5.9 µM; 2,300 tested, 64% active; AID 1846; shares compounds with HSP90 refold inh; rabbit reticulocyte lysate, luciferase refolding luminescence, 3 h; in the data active = inhibition above about 18%;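 note: 0% = vehicle wells and 100% = reference inhibitor wells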
luciferase ctr = counter-screen for HSP90 inhibitors: inhibitors of firefly luciferase; shares compounds with HSP90 refold inh; purified native firefly luciferase, luminescence; inhibition, % at 5.9 µM; 2,300 tested, 48% active;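 active = inhibition above the mean inhibition of all tested sample wells plus 3 SD, cut at about 10% in these data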;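 note: 0% = DMSO with luciferase and 100% = wells lacking luciferase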
dFosB act-2 = enhances mouse delta FosB homodimer binding to DNA; shares compounds with dFosB act-1; purified delta FosB, TAMRA-CDK5 oligo fluorescence polarization; normalised: neutral wells 0, positive control 100; activation, % at 24.9 µM; 2,400 tested, under 10 active; AID 588690;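 active = highest replicate activation at or above 34% and every replicate reaching that threshold; inconclusive = meets only one of the two criteria; inactive = meets neither criterion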;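 note: higher polarization means more probe DNA bound by delta FosB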
MPTP counter = mitochondrial membrane potential, counter-screen | shares compounds with MPTP block | isolated mitochondria, Rhodamine 123 fluorescence | inhibition, % at 10 µM | 5,000 tested, 78% active | AID 624504; in the data active = inhibition above about 22%;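 note: 0% = DMSO vehicle and 100% = positive control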
MPTP swell DR = dose response confirmation of mitochondrial permeability transition pore inhibitors. shares compounds with MPTP block. isolated mitochondria swelling, absorbance. IC50, µM. 780 tested, 58% active. AID 651561; in the data active = IC50 below about 20 µM
MPTP counter DR = MPTP inhibitor counter-screen activity, dose response; shares compounds with MPTP block; isolated mitochondria counterscreen, fluorescence read-out; IC50, µM; 780 tested, 49% active; in the data active = IC50 below about 80 µM
Numbers without * were called inactive; i = inactive; ? = inconclusive; · = no result shown. Compounds with a hit are over-represented: about 4.9% of the library has one in this group of screens.

SMILES	MPTP block	dFosB act-1	HSP90 refold inh	Platelet DG rel	HSF1 inh	HSF1 activator	dFosB act-2	others
O=C(Nc1ccc(Cl)cc1)O/N=C(\c1ccccc1)c1ccccn1	87*	1	0	2	5	-6	·	MPTP counter=101*
CCCCCn1c(=O)c(C(=O)Nc2ccccc2S(N)(=O)=O)c(O)c2ccccc21	-3	63*	1	11	7	31	?
CN1/C(=C\C=Nc2ccccc2)C(C)(C)c2ccccc21	4	26*	-3	4	-13	-15	6
CC[C@@H](CO)C1CC2NC3CC4(c5ccccc5N(C)[C@@H]24)C(O)C31 (stereo partly drawn)	0	2	·	2	-1	2	·
Cc1cc(OC(=O)c2cccs2)c2c3c(c(=O)oc2c1)CCCC3	68*	-6	-2	-5	7	10	·	MPTP counter=86*
O=C(O)CC1OCC=C2CN3CCC45c6ccccc6NC4C1C2CC35 (stereo not drawn)	0	10	0	0	-3	-12	·
COC(=O)CC(NC(=S)N1CC2C[C@@H](C1)Cn1c2cccc1=O)C(=O)OC (stereo partly drawn)	0	1	-2	0	-5	-4	·
Cn1c(=O)n(CC(=O)N2CCC3(CC2)OCCO3)c(=O)c2ccccc21	0	-9	-5	-23	-9	6	·
CC(C)NCC(O)c1ccc(C2CCCC2)cc1 (stereo not drawn)	96*	-6	-1	7	-9	-15	·	MPTP counter=-8;MPTP swell DR=16*;MPTP counter DR=>80
Cc1cc(OC(=O)c2ccco2)c2c3c(c(=O)oc2c1)CCCC3	104*	-16	1	17	4	20	·	MPTP counter=87*
COc1ccccc1NP1(=O)OCC(C)([N+](=O)[O-])CO1 (stereo not drawn)	0	6	·	·	·	·	·
O=C(/C=C/c1c[nH]c2ccccc12)c1c(O)n(CCc2ccccc2)c(=O)[nH]c1=O	-8	22*	3	1	-9	-17	?
O=C1NC(=O)C(=Cc2cccc(OCCOc3ccccc3)c2)C(=O)N1	1	-4	3	-3	17	30	·
CC(C)(C)c1ccc(O)c(N=Cc2c(O)ccc3ccccc23)c1	50	-13	30*	-4	10	-10	·	HSP90 confirm=30*;luciferase ctr=-6
CC(CC(C#N)(c1ccccc1)c1ccccc1)N1CCOCC1 (stereo not drawn)	0	-4	·	·	·	·	·
Nc1ncnc2c1ncn2[C@@H]1O[C@H](COP(=O)(O)CP(=O)(O)O)[C@@H](O)[C@H]1O	0	0	·	·	·	·	·
C[C@]12CC[C@H](OS(=O)(=O)O)CC1=CC[C@@H]1[C@@H]2CC[C@]2(C)C(=O)CC[C@@H]12	-1	-5	·	-1	-5	7	·
CC(N)Cc1c[nH]c2ccc(OCc3cccs3)cc12 (stereo not drawn)	82*	-2	·	1	2	-7	·	MPTP counter=-11;MPTP swell DR=9.8*;MPTP counter DR=>80
NC(N)=Nc1ccc2[nH]c3c(c2c1)C[C@@]1(O)[C@H]2Cc4ccc(O)c5c4[C@@]1(CCN2CC1CC1)C3O5 (stereo partly drawn)	4	45*	·	·	·	·	5
Cc1cc(NC(=O)COC(=O)c2c(C)nn(Cc3ccccc3Cl)c2Cl)no1	0	46*	-1	-2	-15	-15	-13
C[N+]1=C(/C=C/Nc2ccccc2)C(C)(C)c2ccccc21	3	23*	-1	-10	-23	-17	?
